In PubChem BioAssay (EPA / NIEHS) one finds outcome and AC50 data, which are given here for 26 molecules.

The term AC50 denotes the concentration at which the activity in the assay is half-maximal.

Experiment [1] in a line: ATG_GRE_CIS: Attagene CIS-FACTORIAL HepG2 Assay for human Glucocorticoid Response Elements (GRE) (AID 2282947). As to conditions: HepG2 GRE cis-reporter, Attagene multiplex mRNA; AC50: actives raise or lower the signal unless noted; outcome: actives raise or lower the signal unless noted. The method in brief: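 Cells (HepG2) bearing transfected cis-promoter reporter transcription units were treated with chemical for 24 hours. Reporter mRNA was measured via RT-PCR with capillary electrophoresis, and activity was fitted in both directions relative to DMSO.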

Experiment [2] in a line: ATG_ISRE_CIS: Attagene CIS-FACTORIAL HepG2 Assay for human Interferon Regulatory Factor 1 (IRF1) binding to an Interferon-Stimulated Response Element (ISRE) (AID 2282948). As to conditions: HepG2 ISRE cis-reporter (Attagene), mRNA transcription readout; actives raise or lower the signal. In short, it runs like this:
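Multiplexed mRNA reporter readout in human liver HepG2 cells: cis-element-driven reporters transfected, compound added for 24 h, transcripts amplified, fluorescently labelled and sized by capillary electrophoresis; curve fitting bidirectional against DMSO.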

The nature of experiment [3]: ATG_M_32_CIS: Attagene CIS-FACTORIAL HepG2 Assay for M32 Transcription Factor (Internal Marker) (AID 2282949).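 Also: background control marker of the multiplexed CIS panel rather than a real target.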 As to conditions: HepG2 Attagene cis-factorial M32 reporter, mRNA; actives raise or lower the signal. In short, it runs like this:
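HepG2 human liver cells transiently transfected with cis-promoter-driven multiple reporter transcription units, dosed 24 h. Reporter mRNA quantified by RT-PCR, FAM-labelled primer extension, HpaI digest and capillary electrophoresis; bidirectional fit versus DMSO baseline.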

A short description of experiment [4]: ATG_M_06_CIS: Attagene CIS-FACTORIAL HepG2 Assay for M06 Transcription Factor (Internal Marker) (AID 2282950). As to conditions: HepG2 Attagene CIS-FACTORIAL M06 internal marker reporter; actives raise or lower the signal. In short, it runs like this: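 One of many multiplexed endpoints: HepG2 reporter mRNA after 24 h dosing, detected by RT-PCR and capillary electrophoresis fluorescence; gain or loss of signal analysed against DMSO.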

For experiment [5], the target named is Hypoxia-inducible factor 1-alpha (Homo sapiens) (UniProt Q16665). The experiment can be described thus: ATG_HIF1a_CIS: Attagene CIS-FACTORIAL HepG2 Assay for human Hypoxia Inducible Factor 1 (HIF1A) (AID 2282951). As to conditions: HepG2 Attagene cis-factorial HIF1a reporter transcription; actives raise or lower the signal. The method in brief:
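In this multiplexed cell assay, HepG2 cells bearing transfected cis reporters are dosed for 24 h and reporter mRNA is read by RT-PCR plus capillary electrophoresis; signal increases and decreases are both scored against DMSO.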

In experiment [6] the target is Hepatocyte nuclear factor 6 (Homo sapiens) (UniProt Q9UBC0). The experiment can be described thus: ATG_HNF6_CIS: Attagene CIS-FACTORIAL HepG2 Assay for human Hepatocyte Nuclear Factor 6 (HNF6) (AID 2282952). The following applies: HepG2 Attagene cis-factorial HNF6 reporter transcription; actives raise or lower the signal. The method in brief: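 Endogenous transcription factor activity in human HepG2 liver cells was captured through cis-regulated reporter constructs. After 24 h treatment, reporter mRNA was measured by RT-PCR with capillary electrophoresis, and activity was fitted in both directions relative to DMSO.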
Sequence of Hepatocyte nuclear factor 6 (Homo sapiens) (Q9UBC0 whole entry, looked up): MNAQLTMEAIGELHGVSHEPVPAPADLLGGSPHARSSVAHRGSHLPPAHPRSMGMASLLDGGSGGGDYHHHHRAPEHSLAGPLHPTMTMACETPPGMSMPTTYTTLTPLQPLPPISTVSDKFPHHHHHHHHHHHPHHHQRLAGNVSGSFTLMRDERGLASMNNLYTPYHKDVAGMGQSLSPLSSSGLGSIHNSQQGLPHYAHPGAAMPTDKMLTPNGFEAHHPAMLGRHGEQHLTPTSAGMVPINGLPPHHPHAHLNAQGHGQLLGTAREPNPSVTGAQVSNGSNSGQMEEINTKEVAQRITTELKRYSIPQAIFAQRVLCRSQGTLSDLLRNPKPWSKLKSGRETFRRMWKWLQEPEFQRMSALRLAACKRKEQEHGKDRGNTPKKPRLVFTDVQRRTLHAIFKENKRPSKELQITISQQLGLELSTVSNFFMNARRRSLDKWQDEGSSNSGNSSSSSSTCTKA

Experiment [7] has as its target Heat shock factor protein 1 (Homo sapiens) (UniProt Q00613). The experiment can be described thus: ATG_HSE_CIS: Attagene CIS-FACTORIAL HepG2 Assay for human Heat Shock Transcription Factor 1 (HSE) (AID 2282953). As to conditions: HepG2 HSE cis-reporter, Attagene RNA transcription; actives raise or lower the signal. The method in brief: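 Using HepG2 with transfected cis-driven reporter constructs, compound effects on endogenous factor activity are scored as reporter mRNA change at 24 h. Detection: RT-PCR, HpaI digestion, capillary electrophoresis; bidirectional fitting to DMSO.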

The nature of experiment [8]: ATG_MRE_CIS: Attagene CIS-FACTORIAL HepG2 Assay for human Metal Responsive Element (MRE) (AID 2282954). The following applies: HepG2 MRE cis-reporter transcription, Attagene multiplex; actives raise or lower the signal. In short, it runs like this:
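Cells were transfected with cis-promoter reporter transcription units, then dosed for 24 h. RNA was reverse-transcribed, amplified, fluorescently labelled and resolved by capillary electrophoresis, and activity was fitted in both directions relative to DMSO.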

Experiment [9] is described as follows: ATG_PBREM_CIS: Attagene CIS-FACTORIAL HepG2 Assay for human Phenobarbital-responsive Enhancer Module (PBREM) (AID 2282955). As to conditions: HepG2 PBREM cis-reporter, Attagene multiplexed transcription; actives raise or lower the signal. The method in brief: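 After a 24 h incubation with test chemical, transfected HepG2 cells yield total RNA; reporter-specific RT-PCR products are fluorescently labelled, HpaI-digested and resolved by capillary electrophoresis against ROX size standards.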

Experiment [10] addresses Paired box protein Pax-6 (Homo sapiens) (UniProt P26367). The experiment can be described thus: ATG_Pax6_CIS: Attagene CIS-FACTORIAL HepG2 Assay for human Paired Box 6 (PAX6) (AID 2282956). The following applies: HepG2 CIS-FACTORIAL PAX6 reporter transcription, RNA readout; actives raise or lower the signal. In short, it runs like this: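 Fluorescent RT-PCR products separated by capillary electrophoresis report PAX6-linked promoter mRNA in HepG2 cells 24 h post-dose. Curves fitted bidirectionally, DMSO as negative control.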

“And” between values parts separate entries of the source, which are not always exact repeats. Equal values may be shown once. Some compounds were tested as several samples or in several runs, with calls that do not always agree. The source made the active and inactive calls. The calls were made as follows: active = hit-call score of the fitted dose curve at least 0.9, where 1 is the maximum; inactive = score below 0.9.

Sequence of Hypoxia-inducible factor 1-alpha (Homo sapiens) (Q16665 whole entry, looked up): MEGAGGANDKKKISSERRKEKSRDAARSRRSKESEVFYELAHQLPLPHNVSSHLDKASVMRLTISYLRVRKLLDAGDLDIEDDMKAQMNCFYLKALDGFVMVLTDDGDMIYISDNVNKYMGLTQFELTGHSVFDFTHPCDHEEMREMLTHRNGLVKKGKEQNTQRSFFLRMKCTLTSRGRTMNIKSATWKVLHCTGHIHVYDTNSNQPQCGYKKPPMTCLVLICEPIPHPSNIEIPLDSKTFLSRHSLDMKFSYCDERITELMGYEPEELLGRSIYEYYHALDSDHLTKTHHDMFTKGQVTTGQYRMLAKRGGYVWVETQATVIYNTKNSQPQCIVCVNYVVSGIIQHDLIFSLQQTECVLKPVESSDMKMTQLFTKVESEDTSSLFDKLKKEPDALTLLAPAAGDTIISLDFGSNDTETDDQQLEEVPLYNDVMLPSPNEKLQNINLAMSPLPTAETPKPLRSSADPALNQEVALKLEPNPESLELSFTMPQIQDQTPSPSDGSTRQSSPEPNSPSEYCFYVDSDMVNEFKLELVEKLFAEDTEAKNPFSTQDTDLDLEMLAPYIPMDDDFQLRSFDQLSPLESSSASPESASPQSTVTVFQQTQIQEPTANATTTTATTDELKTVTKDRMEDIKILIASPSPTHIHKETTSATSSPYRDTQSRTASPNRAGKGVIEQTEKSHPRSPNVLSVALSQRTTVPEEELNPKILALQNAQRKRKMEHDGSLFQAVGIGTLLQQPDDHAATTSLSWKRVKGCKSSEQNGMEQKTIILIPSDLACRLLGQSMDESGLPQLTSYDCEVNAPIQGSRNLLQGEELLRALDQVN
Sequence of Paired box protein Pax-6 (Homo sapiens) (P26367 whole entry, looked up): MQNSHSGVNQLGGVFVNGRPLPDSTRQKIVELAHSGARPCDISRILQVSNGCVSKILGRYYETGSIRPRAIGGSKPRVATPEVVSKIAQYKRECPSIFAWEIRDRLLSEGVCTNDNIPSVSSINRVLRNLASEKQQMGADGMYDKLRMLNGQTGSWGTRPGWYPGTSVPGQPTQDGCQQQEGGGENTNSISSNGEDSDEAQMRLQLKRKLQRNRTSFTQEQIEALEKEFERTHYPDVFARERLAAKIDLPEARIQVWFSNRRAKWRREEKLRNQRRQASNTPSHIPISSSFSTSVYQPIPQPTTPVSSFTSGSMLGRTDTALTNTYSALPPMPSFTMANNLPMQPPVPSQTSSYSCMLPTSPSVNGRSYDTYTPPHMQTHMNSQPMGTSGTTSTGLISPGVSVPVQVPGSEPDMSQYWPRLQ
Sequence of Heat shock factor protein 1 (Homo sapiens) (Q00613 whole entry, looked up): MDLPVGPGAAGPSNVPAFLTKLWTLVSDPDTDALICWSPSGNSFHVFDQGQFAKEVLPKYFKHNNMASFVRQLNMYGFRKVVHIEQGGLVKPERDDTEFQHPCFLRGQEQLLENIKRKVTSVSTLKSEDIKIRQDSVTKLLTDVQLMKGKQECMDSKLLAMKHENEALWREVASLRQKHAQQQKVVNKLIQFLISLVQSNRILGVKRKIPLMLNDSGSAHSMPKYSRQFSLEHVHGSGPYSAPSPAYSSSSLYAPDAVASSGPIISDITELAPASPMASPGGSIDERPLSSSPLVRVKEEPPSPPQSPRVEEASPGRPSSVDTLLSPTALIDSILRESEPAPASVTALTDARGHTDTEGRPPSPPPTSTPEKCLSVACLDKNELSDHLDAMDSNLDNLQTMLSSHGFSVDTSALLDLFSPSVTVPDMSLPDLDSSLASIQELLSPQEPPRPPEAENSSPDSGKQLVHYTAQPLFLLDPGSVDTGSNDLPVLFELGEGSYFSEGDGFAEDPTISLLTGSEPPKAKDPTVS

Regarding `O=CC(F)(F)C(F)(F)C(F)(F)F`, the molecule was called inactive in experiment [1], in experiment [2], in [3], in experiment [4], in [5] and in experiment [6]. In addition, the result in [7], in [8], in [9] and in [10] was inactive.
On to `O=C(O)c1cccc(C(=O)O)n1`, for which the outcome in [1], in experiment [2], in [3], in experiment [4], in experiment [5] and in experiment [6] was inactive. The outcome in [7], in [8], in experiment [9] and in experiment [10] was inactive.
With `O=C1Cc2ccccc2N1c1c(Cl)cccc1Cl`, the molecule was classed as inactive in experiment [1], in [2], in experiment [3], in [4], in experiment [6] and in [10]. Also, the AC50 in [5] is 75.3 µM (active); in experiment [7], 130 µM (active); in experiment [8], 91.5 µM (active).
`CCC(=O)O`: the call in [1], in [2], in [3], in experiment [4], in [5] and in [6] was inactive. In addition, the result in experiment [7], in experiment [8] and in [10] was inactive.
`CC(C)(C)c1ccc(CCC=O)cc1`: the result in [1], in [2], in experiment [3], in experiment [4], in experiment [5] and in [6] was inactive. Further, the molecule was called inactive in experiment [7], in experiment [8], in experiment [9] and in experiment [10].
On to `C=Cc1ccc(O)c(OC)c1`, for which the molecule was classed as inactive in [1], in [2], in experiment [3], in [4], in experiment [6] and in experiment [7].
In the case of `O=C1c2ccc(O)c(O)c2C(=O)c2c(O)ccc(O)c21`, the result in experiment [1], in [2], in experiment [3], in experiment [4], in experiment [6] and in experiment [7] was inactive. Moreover, the result in [9] was inactive. In addition, the AC50 in experiment [5] is 12.6 µM (active).
For `FC1(F)C=CC(F)(F)C1(F)F`, the call in experiment [1], in [2], in [3], in experiment [4], in experiment [5] and in experiment [6] was inactive. The outcome in experiment [7], in [9] and in experiment [10] was inactive.
For the molecule `O=C(c1cc(O)c(O)c(O)c1)c1ccc(O)c(O)c1O`, the molecule was classed as inactive in experiment [1], in experiment [2], in experiment [3], in experiment [4], in [6] and in [7]. Moreover, the outcome in experiment [8] and in experiment [10] was inactive. Further, in [5], the AC50 is 53.5 µM (active).
Turning to `O=C(O)CN(CCCN(CC(=O)O)CC(=O)O)CC(=O)O`, the molecule was called inactive in experiment [1], in [2], in experiment [3], in experiment [4], in experiment [5] and in [6]. The result in experiment [7], in experiment [9] and in [10] was inactive.
Consider `O=CC(F)(F)C(F)(F)C(F)(F)C(F)F`, for which the molecule was called inactive in experiment [1], in experiment [2], in [3], in [4], in experiment [5] and in experiment [6]. Moreover, the outcome in experiment [7], in [8] and in [10] was inactive.
`CC(C)(c1ccc(Oc2ccc(N)cc2)cc1)c1ccc(Oc2ccc(N)cc2)cc1`: the outcome in experiment [1], in experiment [2], in experiment [3], in experiment [4], in experiment [5] and in [6] was inactive. Besides, the result in experiment [7] and in experiment [10] was inactive. In experiment [8], the AC50 is 2.77 µM (active).
`Clc1ccc2c(Cl)ccnc2c1`: the molecule was called inactive in experiment [1], in experiment [2], in experiment [3], in experiment [4], in experiment [5] and in experiment [6]. For the same molecule, the call in [7] and in [9] was inactive.
On to `Cc1cc(Cc2cc(C)cc(C(C)(C)C)c2O)c(O)c(C(C)(C)C)c1`, for which the molecule was classed as inactive in experiment [1], in experiment [2], in experiment [4], in experiment [7] and in experiment [10]. Also, the AC50 in experiment [3] is 100 µM (active); in experiment [5] it was 41.4 µM (active); in [6] it was 176 µM (active); in experiment [9], 151 µM (active).
For the molecule `O=C(Nc1ccc(Cl)c(Cl)c1)c1cc(Cl)cc(Cl)c1O`, the outcome in experiment [1], in [3], in experiment [4] and in experiment [6] was inactive. Besides, the AC50 was 33.4 µM (active) in experiment [2]; 0.378 µM (active) in [5]; 52 µM (active) in experiment [7]; 1.35 µM (active) in experiment [9]; 30.5 µM (active) in [10].
For `FC(OC(F)(F)C(F)(F)C(F)(F)F)C(F)(F)F` (stereo not drawn), the outcome in [1], in experiment [2], in [3], in experiment [4], in experiment [5] and in experiment [6] was inactive. In addition, the outcome in experiment [7], in [9] and in experiment [10] was inactive.
For the molecule `CCCCC=O`, the call in experiment [1], in [2], in [3], in [4], in experiment [5] and in [6] was inactive. Further, the outcome in experiment [7], in [8] and in experiment [10] was inactive.
Regarding `c1cc2cccc3c4cccc5cccc(c(c1)c23)c54`, the outcome in [1], in [2], in experiment [3], in experiment [4], in [6] and in experiment [7] was inactive. The molecule was called inactive in [8] and in experiment [9].
Regarding `CC(C)c1c(C(=O)Nc2ccccc2)c(-c2ccccc2)c(-c2ccc(F)cc2)n1CC[C@@H](O)C[C@@H](O)CC(=O)O`, the outcome in [1], in experiment [2], in [3], in experiment [4], in experiment [7] and in experiment [9] was inactive. For the same molecule, the AC50 in experiment [5] was 57.9 µM (active) and 22.5 µM (active); in [9], 25.3 µM (active).
For the molecule `COC(=O)C(F)(F)C(F)(F)C(F)(F)C(F)(F)C(F)(F)F`, the outcome in [1], in experiment [2], in experiment [3], in experiment [4], in [5] and in experiment [6] was inactive. Besides, the molecule was classed as inactive in experiment [7], in experiment [8] and in [10].
Turning to `Cc1ccc(C(=O)c2ccccc2)cc1`, the outcome in experiment [1], in experiment [2], in [3], in [4], in [5] and in experiment [6] was inactive. Besides, the outcome in experiment [7] and in [9] was inactive.
Regarding `O=C(F)C(F)(F)C(F)(F)C(F)(F)C(=O)F`, the molecule was called inactive in [1], in experiment [2], in experiment [3], in experiment [4], in experiment [5] and in [6]. Further, the call in experiment [7], in experiment [9] and in [10] was inactive.
As to `COCC1CCC(CO)CC1` (stereo not drawn), the molecule was classed as inactive in experiment [1], in experiment [2], in [3], in [4], in experiment [5] and in experiment [6]. The result in experiment [7], in experiment [8] and in experiment [10] was inactive.
As to `Cc1ccccc1C(OCCN(C)C)c1ccccc1` (stereo not drawn), the call in experiment [1], in experiment [2], in [3], in experiment [4], in experiment [6] and in [7] was inactive. Also, the result in experiment [8], in experiment [9] and in experiment [10] was inactive. The AC50 in experiment [8] was 151 µM (active).
In the case of `CCc1cccc(CC)c1N(COC)C(=O)CS(=O)(=O)O`, the result in [1], in experiment [2], in [3], in [4], in experiment [5] and in experiment [6] was inactive. For the same molecule, the outcome in [7] and in [10] was inactive.
Consider `NS(=O)(=O)O`, for which the molecule was classed as inactive in [1], in experiment [2], in experiment [3], in experiment [4], in [5] and in experiment [6]. The outcome in experiment [7] and in [9] was inactive.
